Source: the supplement of paper PMC6555819

Tests used:
Test in all cases: PBM binding z-score (relative to random genomic background probes); higher = stronger binding; sequences stand for … in GC…GCGATTGACAGCGTAGAATGAAGG
[1] = system: FXR:RXRa (NR concentration 270 nM, RXRa partner concentration 90 nM)
In short: (§1)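 Custom Agilent 4×180K protein-binding microarrays carried double-stranded probes, each with a 34-nt variable region. These regions held direct-repeat seeds, single-nucleotide variants, half-site ablations and random human genomic background sequences. Ligand-free nuclear receptor dimers were incubated on the arrays for 1 h, antibodies against each partner (one per run) detected binding, and scanned fluorescence was regression-normalized. Binding z-scores take the random background probes as reference.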

[2] = system: LXRa:RXRa (NR concentration 270 nM, RXRa partner concentration 90 nM)
In short: as §1

[3] = system: LXRa homodimer (NR concentration 270 nM)
In short: as §1

[4] = system: LXRb:RXRa (NR concentration 270 nM, RXRa partner concentration 90 nM)
In short: as §1

[5] = system: LXRb homodimer (NR concentration 270 nM)
In short: as §1

[6] = system: PPARa:RXRa (NR concentration 270 nM, RXRa partner concentration 90 nM)
In short: as §1

[7] = system: PPARg:RXRa (NR concentration 180 nM, RXRa partner concentration 90 nM)
In short: as §1

[8] = system: PPARg:RXRa 270nM:90nM, anti-RXR (NR concentration 270 nM, RXRa partner concentration 90 nM)
In short: as §1

[9] = system: PPARg:RXRa 30nM:10nM, anti-RXR (NR concentration 30 nM, RXRa partner concentration 10 nM)
In short: as §1

[10] = system: PPARg:RXRa 90nM:30nM, anti-RXR (NR concentration 90 nM, RXRa partner concentration 30 nM)
In short: as §1

| Sequence | PBM binding z-score [1] | PBM binding z-score [2] | PBM binding z-score [3] | PBM binding z-score [4] | PBM binding z-score [5] | PBM binding z-score [6] | PBM binding z-score [7] | PBM binding z-score [8] | PBM binding z-score [9] | PBM binding z-score [10] |
| --- | --- | --- | --- | --- | --- | --- | --- | --- | --- | --- |
| GCATATAGGTAATACAAGGTGAAATTCCGATTGT | 1.74 | 2.2 | 0.342 | 0.712 | -0.117 | 1.67 | 1.51 | 0.952 | 0.515 | 0.795 |
| CGAACGAGGGCATGCGTTGATAGCAAATGCCGAT | 0.569 | 0.207 | -0.45 | 0.0933 | -0.834 | 1.12 | 0.923 | 0.579 | -0.693 | 0.0948 |
| GCTATTAGTTGGAAGGGCAACCGAATGATTCTCG | -0.211 | -0.165 | 0.178 | -0.0403 | -0.253 | 0.0818 | 0.375 | 0.723 | -0.127 | 0.108 |
| CCTACTGGGCCAAAAAAGTCATTGATGCCGATAA | -0.316 | -0.318 | -0.289 | -0.181 | -0.774 | 0.404 | 0.271 | 0.686 | -0.0301 | 0.41 |
| TCAAATAGGTAATACAGGTGAAAGTCGGCATCTA | 0.834 | 1.29 | 0.418 | 0.892 | 0.0118 | 2.04 | 1.14 | 2.72 | 4.16 | 3.5 |
| TCTTGTAGATCAAGCAGGTTAAGCAAGCCTGAGT | 0.175 | 0.151 | -0.473 | 0.104 | -0.672 | 0.618 | -0.429 | 1.09 | 2.44 | 1.39 |
| CCAAACAGGTGAAAGGTAACTCAGTCTGGTACGC | 0.642 | 0.809 | -0.217 | 1.09 | -0.282 | 3.85 | 7.47 | 7.29 | 7.5 | 8.18 |
| ATCTCTAGGTAAGACTCAGGTCAGTGAAGAACGC | 0.852 | 0.72 | 0.909 | 0.721 | 0.721 | 1.03 | 0.296 | 0.86 | 0.135 | 0.413 |
| AGTCAAAGTTCCCTAGGTAACGTAAGATTCAGCT | -0.33 | -0.385 | -0.0977 | -0.4 | -0.222 | -0.259 | 0.281 | 0.455 | 0.0394 | -0.0115 |
| ATCGAAAGGTCGAGGTGAGTACAGAGAAAGGGAA | 4.22 | 3.51 | 0.276 | 2.53 | 0.653 | 4.64 | 3.5 | 3.96 | 1.38 | 2.61 |
| GTACCAAGGTGAATAGGTCCTTGATGAGTAGGCG | 0.104 | 0.0189 | -0.541 | -0.255 | -0.745 | 1.27 | 0.918 | 0.908 | 0.0599 | 0.237 |
| TAGCCTAGGTCAGGGGCCAGTATACCACGCGAAC | 1.76 | 1.34 | -0.415 | 1.88 | -0.376 | 2.61 | 2.83 | 2.96 | 0.91 | 2.43 |
